# In ChEMBL document CHEMBL3988442, “University of Dundee, Small-Polar-MMV Screening Library” (2021):
# About 960 (1.5%) of roughly 66,000 compounds showed an effect of 50% or more. This excerpt belongs to a sample that is enriched for strong results.
# Test system: Trypanosoma brucei
# Assay: Trypanosoma brucei 72 hour study
# Type: functional, organism-based
# Parameters: scale not given: in the data most compounds retested in dose-response had high values
smiles,measurement,setting,value
Cc1ccc(CN2CCOC3(COCCN(CCN(C)C)C3)C2)o1.O=C(O)C(F)(F)F.O=C(O)C(F)(F)F.O=C(O)C(F)(F)F (stereo not drawn),Percent Effect,"30 µM, 30.03 µM",20.44%
OC(CNC1CCOCC1)c1cccc(OCc2ccccc2)c1 (stereo not drawn),Percent Effect,"30 µM, 30.03 µM",-36.97%
CN1CCC(NCC(O)c2cccc(OCc3ccccc3)c2)CC1 (stereo not drawn),Percent Effect,"30 µM, 30.03 µM",101.3%
OC(CNC1CCSCC1)c1cccc(OCc2ccccc2)c1 (stereo not drawn),Percent Effect,"30 µM, 30.03 µM",-20.69%
Cl.c1cc(NCc2ccncc2)nc(C2CCCN2)c1 (stereo not drawn),Percent Effect,"30.3 µM, […]",7.613%
Cc1ccc(-n2ncc3c2CCCC3N)cc1C (stereo not drawn),Percent Effect,"30 µM, 30.03 µM",-37.31%
CC(C)(C)c1ccc(-n2ncc3c2CCCC3N)cc1 (stereo not drawn),Percent Effect,"30 µM, 30.03 µM",97.82%
Cc1cc(C)cc(-n2ncc3c2CCCC3N)c1 (stereo not drawn),Percent Effect,"30 µM, 30.03 µM",-36.85%
CN(C)C(=O)C1CCN(C2CCN(CC3CC3)CC2)CC1.O=C(O)C(F)(F)F.O=C(O)C(F)(F)F,Percent Effect,"30.3 µM, […]",-10.13%
CCc1nc(C2CCCN2C(=O)c2ccc3c(c2)nnn3C)no1 (stereo not drawn),Percent Effect,10 µM,-25.38%
same,Percent Effect,"30.3 µM, […]",-22.91%
c1ccc(-c2nc(CN3CCCC3Cn3cncn3)no2)cc1 (stereo not drawn),Percent Effect,"30.3 µM, […]",6.98%
CCN(CC)C(=O)C1CCN(c2ccc(Cl)cc2C#N)CC1,Percent Effect,"30.3 µM, […]",-5.722%
N#Cc1cc(Cl)ccc1N1CCN(C(=O)C2CCC2)CC1,Percent Effect,"30.3 µM, […]",81.04%
CC1CCN(C(=O)C2CCN(c3ccc(Cl)cc3C#N)CC2)CC1,Percent Effect,"30.3 µM, […]",28.97%
O=C(O)C(F)(F)F.O=C(c1cccnc1)N1CCC2(CC1)COCCN(c1ncccn1)C2,Percent Effect,"30 µM, 30.03 µM",-13.17%
COc1ccc(N2Cc3nc(N)ncc3C2=O)cc1Cl,Percent Effect,"30 µM, 30.03 µM",-4.562%
Cc1cc(S(=O)(=O)NCC(C)(C)N)c(F)cc1F.Cl,Percent Effect,"30 µM, 30.03 µM",-16.3%
CNC(=O)c1cc2c(nc1NCC1CC1)CCNCC2,Percent Effect,"30 µM, 30.03 µM",-38.29%
CC(C)Nc1nc2c(cc1C(=O)NCC1CC1)CCNCC2.O=C(O)C(F)(F)F.O=C(O)C(F)(F)F,Percent Effect,"30 µM, 30.03 µM",-26.83%
CC(C)CNc1nc2c(cc1C(=O)NCC1CC1)CCNCC2,Percent Effect,"30 µM, 30.03 µM",100.1%
O=C(O)C(F)(F)F.O=C1CCCN1Cc1nnc2n1CCN(Cc1ccccn1)CC2,Percent Effect,"30.3 µM, […]",-8.188%
Cc1cc(C[C@@H]2CCC[C@H]2NCc2c[nH]nc2-c2ccccc2)on1.O=C(O)CC(O)(CC(=O)O)C(=O)O,Percent Effect,"30.3 µM, […]",19.9%
CNC(=O)c1cc2c(nc1NCC(C)C)CCN(c1ncccn1)CC2.O=C(O)C(F)(F)F,Percent Effect,"30.3 µM, […]",98.85%
CNC(=O)c1cc2c(nc1NCC(C)C)CCN(C)CC2.O=C(O)C(F)(F)F.O=C(O)C(F)(F)F,Percent Effect,"30.3 µM, […]",-104.3%
CNC(=O)c1cc2c(nc1NCC(C)C)CCN(c1ccncn1)CC2.O=C(O)C(F)(F)F,Percent Effect,"30 µM, 30.03 µM",-20.72%
O=C(CSc1ccc2c(c1)OCCO2)NS(=O)(=O)c1cc(F)ccc1F,Percent Effect,"30 µM, 30.03 µM",61.54%
O=C(CSc1ccc2c(c1)OCCO2)NS(=O)(=O)c1ccccc1F,Percent Effect,"30 µM, 30.03 µM",-24.23%
O=C(CSc1ccc(F)c(F)c1)NS(=O)(=O)c1ccc2c(c1)OCCO2,Percent Effect,"30 µM, 30.03 µM",-8.026%
CN1C(=O)CC(c2ccccc2)C12CCN(CC1CCOCC1)CC2.O=C(O)C(F)(F)F (stereo not drawn),Percent Effect,"30.3 µM, […]",-3.358%
COCCN1CCCn2c(nc(Cn3cncn3)cc2=O)C1.O=C(O)C(F)(F)F,Percent Effect,"30 µM, 30.03 µM",64.46%
O=C(O)C(F)(F)F.O=c1cc(Cn2cncn2)nc2n1CCCN(Cc1ccc(F)cc1)C2,Percent Effect,"30 µM, 30.03 µM",27.77%
O=C(O)C(F)(F)F.O=C(O)C(F)(F)F.O=c1cc(Cn2cncn2)nc2n1CCCN(CCN1CCCC1)C2,Percent Effect,"30 µM, 30.03 µM",14.15%
O=C(O)C(F)(F)F.c1cnc(NCc2nnn3c2CN(CC2CC2)CCC3)nc1,Percent Effect,"30.3 µM, […]",-52.08%
Cc1nn(C)c(N(C)C)c1CNC1CCc2cc(F)ccc21.Cl (stereo not drawn),Percent Effect,10 µM,-39.72%
Cn1cccc1C(=O)N1CCc2ncc(Cn3cccn3)n2CC1,Percent Effect,"30 µM, 30.03 µM",59.24%
Cc1ccc(C(=O)N2CCc3ncc(Cn4cccn4)n3CC2)cn1,Percent Effect,"30.3 µM, […]",-7.438%
O=C(c1ccoc1)N1CCc2ncc(Cn3cccn3)n2CC1,Percent Effect,"30.3 µM, […]",-11.59%
CS(=O)(=O)NCc1cncc2c1CCN(C(=O)c1cccnc1)C2.Cl.Cl,Percent Effect,"30.3 µM, […]",-7.257%
COCC1CN(Cc2ccoc2)Cc2nnn(C)c21.O=C(O)C(F)(F)F (stereo not drawn),Percent Effect,"30 µM, 30.03 µM",-46.26%
CCc1c(C)nc2cc(C3CCN(Cc4cccc(F)c4)C3)nn2c1O (stereo not drawn),Percent Effect,"30.3 µM, […]",27.1%
CCc1c(C)nc2cc(C3CCN(CCc4ccccc4)C3)nn2c1O (stereo not drawn),Percent Effect,"30.3 µM, […]",58.63%
CCc1c(C)nc2cc(C3CCN(Cc4cccnc4)C3)nn2c1O (stereo not drawn),Percent Effect,"30.3 µM, […]",7.415%
